# Reference: PubChem BioAssay AID1963321 (National Center for Advancing Translational Sciences (NCATS), 2024)
# Records with an inconclusive call do not appear. Where a call stands in place of a potency, no number is given. The source made the active and inactive calls. Calls come from the whole dose curve.
# Target: cAMP-dependent protein kinase catalytic subunit alpha (Homo sapiens) (UniProt P17612)
# Assay: Protein Kinase A (PKA-HiBiT) enzymatic inhibition screen - Functional assay
# Details: luminescence; series mostly up to 57.5 µM
# Description: National Center for Advancing Translational Sciences (NCATS),
# National Institute of Health (NIH), Maryland
# Discovery and optimization of novel protein-binding ligands underlies many of the methods and applications of biology, drug discovery, clinical diagnostics, and environmental toxicology. Assays for detecting the interaction of, for example, a molecule with a macromolecular target also referred to here as the target of interest (TOI) is dependent on a compatible output technology. Depending on the nature and knowledge surrounding the TOI, whether a receptor, enzyme, regulatory subunit or scaffold, or a sequence-defined nucleic acid folded into a complex tertiary structure, assay strategies can vary widely.
# Here we exploit ligand-biased changes in the structural dynamics of the target protein to control reporter alpha complementation allowing a non-competitive, non-functional, non-separation measure of ligand-target interaction.
# Using a chemical library of >1,200 compounds enriched for scaffolds known to be associated with the inhibition of firefly luciferase (FLuc) activity (PubChem AIDs 2309) we first illustrate and compare the Structural Dynamics Response (SDR) assay vs. the standard functional FLuc enzyme assay (2). Secondly, we show the specificity and sensitivity of the SDR for the Abelson tyrosine kinase (ABL1) compared to the serine/threonine protein kinase A, using an enriched chemical library of 128 compounds selected, in part, for activity annotated with ABL1 kinase activity using the Pharos database (3).
# (1) A. S. Dixon et al., NanoLuc Complementation Reporter Optimized for Accurate Measurement of Protein Interactions in Cells. ACS Chem Biol 11, 400-408 (2016).
# Chemistry & Biology, 19, 1060 - 1072 (2012).
# (3) K. J. Kelleher et al., Pharos 2023: an integrated resource for the understudied human proteome. Nucleic Acids Res 51, D1405-D1416 (2023).
# PROTOCOL TABLE (as described by Inglese J, Shamu CE and Guy RK. 2007)
# SEQUENCE No. (e.g., 1, 2, 3, etc.); […] (e.g., C. elegans, Compounds, Incubation, Read, etc.); VALUE and DESCRIPTION.
# 1. Reagent. Dispense 4 uL PKA-N-HiBiT enzyme per well at a final enzyme concentration of 10 nM in buffer with 87.5 uM ATP (functional assay) into columns 2-48 of four replicate Greiner 1536-well white,solid bottom high base, medium plates per assay. Dispense respective buffer without enzyme at 4 uL/well in column 1 of assay plates using BioRaptr 2.
# 2. Compounds. Library compounds added at 23 nL/well by pin transfer. DMSO neutral control and H-89 positive control added at 25 nL/well, transfer by Mosquito dispenser.
# 3. Incubation. Incubate enzyme and compounds at room temperature for 30 min, protect from light.
# 4. Reagent. (Functional assay) Transfer 25 nL of kemptide peptide substrate to each well of four replicate kinase assay plates with Mosquito dispenser.
# 5. Incubation. (Functional assay) Kinase Enzyme incubated with peptide substrate for 3 h at room temperature, protected from light.
# 6. Reagent. (Functional assay) Add 4 uL/well of Kinase-Glo Plus reagent (Promega) to kinase activity assay plates.
# 7. Detector. (Functional assay) Luminescence measured using CCD-based camera (ViewLux) with settings as follows: Exposure, 1 sec; Gain, High; Speed, Slow; Binning, 2X.
# Inglese J, Shamu CE and Guy RK, Reporting data from high throughput screening of small molecule libraries, Nature Chemical Biology, 2007, 3(8): 438-441. doi.org/10.1038/nchembio0807-438.
row,Compound,Potency
1,O=[N+]([O-])O[C@H]1CO[C@H]2[C@@H]1OC[C@H]2O[N+](=O)[O-],inactive
2,N#Cc1cn([C@@H]2O[C@H](CO)[C@H](O)[C@@H]2O)c2ncnc(N)c12,inactive
3,CCNC(=O)C[C@@H]1N=C(c2ccc(Cl)cc2)c2cc(OC)ccc2-n2c(C)nnc21,inactive
4,Cc1[nH]nc2ccc(-c3cncc(OC[C@@H](N)Cc4c[nH]c5ccccc45)c3)cc12,2010 nM (active)
5,O=C(NCCCNc1nc(Nc2ccc(N3CCOCC3)cc2)ncc1C1CC1)C1CCC1,inactive
6,C/C(O)=C(\C#N)C(=O)Nc1cc(Br)ccc1Br,inactive
